Drawing on PubChem BioAssay, this text covers z-score for 16 compounds.

Active and inactive are the calls of the source.

The nature of assay [1]: compound effects on lung adenocarcinoma cell viability – A549, calcein-AM fluorescence, 48 h, basal, profiling panel (AID 1162). The settings on record: higher = more signal.
Assay [2] is described as follows: compound effects on differentiated 3T3-L1 adipocyte viability – cell-based, 3T3-L1 adipocytes, calcein-AM fluorescence, 48 h, basal, profiling panel (AID 1163). The settings on record: 3T3-L1 adipocytes viability, higher = more signal.
Assay [3] in a line: compound effects on hepatocellular carcinoma cell viability – HepG2, calcein-AM fluorescence, 48 h, basal, profiling panel (AID 1164). The conditions noted are these: higher = more signal.
The nature of assay [4]: compound effects on multiple myeloma cell viability – MM1S, calcein-AM fluorescence, 48 h, basal, profiling panel (AID 1165).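 Note: viability of MM1S multiple myeloma cells under basal unstimulated conditions.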 The settings on record: higher = more signal.
A short description of assay [5]: calcein-AM signal in unstimulated myeloma cells – cell-based, calcein-AM fluorescence, 48 h, PK04 Diversity Set, profiling panel (AID 1166).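 Note: cells grown under basal conditions without added stimulus.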 The conditions noted are these: RPMI8226 myeloma viability, higher = more signal.
Assay [6] in a line: JC-1 mitochondrial signal, unstimulated HepG2 cells – cell-based, JC-1 fluorescence, 24 h, 100 nL compound, profiling panel (AID 1167). The conditions noted are these: HepG2 mitochondrial potential, higher = more signal.
Assay [7] in a line: JC-1 mitochondrial signal, unstimulated adipocytes – cell-based, JC-1 fluorescence, 3T3-L1 adipocytes, 24 h, 100 nL compound, profiling panel (AID 1168). The settings on record: JC-1 mitochondrial fluorescence, higher = more signal, called active from +8 up or from −8 down.
Assay [8] in a line: JC-1 mitochondrial signal, unstimulated myeloma cells – cell-based, JC-1 fluorescence, RPMI8226, 24 h, 100 nL compound, profiling panel (AID 1169). The settings on record: JC-1 mitochondrial potential fluorescence, higher = more signal.
A short description of assay [9]: JC-1 mitochondrial signal, unstimulated MM1S myeloma – cell-based, JC-1 fluorescence, 24 h, 100 nL compound, profiling panel (AID 1170). The settings on record: MM1S mitochondrial potential, higher = more signal.
Assay [10] can be described thus: resazurin metabolic signal in A549 cells – cell-based, resazurin fluorescence, 24 h, PK04 Diversity Set, profiling panel (AID 1171). The settings on record: A549 viability, higher = more signal, called active from +8 up or from −8 down. (In general: Alamar Blue is a resazurin reagent that responds to reducing activity.)
Note: test concentration not given here.

With `CO[C@@H]1COC(=O)[C@@H]2CCCN2C(=O)[C@@H](C)COC(=O)[C@H](COCc2ccccc2)NC(=O)CC=C[C@H]1C`, the z-score in assay [1] was -0.427; in assay [2], 0.169; in [3], -1.5; in assay [4], -0.329; in assay [5], -0.0455; in assay [6], -0.152. The z-score was -1.02 (inactive) in [7], -0.156 in assay [8], -0.683 in assay [9] and -0.366 (inactive) in assay [10].
For the compound `C[N+](C)(C)CCCCCCNC(=O)[C@@H]1C[C@@H]2C(=O)N3CCC[C@H]3C(=O)N2[C@@H]1c1cccc(OCCO)c1`, the z-score in assay [1] was -0.465; in [2] it was -0.0317; in assay [3], -1.92; in assay [4], 0.826; in [5], 0.844; in assay [6], -1.08. In addition, the z-score is 0.217 (inactive) in [7], -0.00411 in [8], -1.03 in assay [9] and 1.12 (inactive) in [10].
Consider `CC(=O)OC[C@H]1O[C@H](CCON=C(C)CCC(=O)OC[C@H]2O[C@H](C#Cc3ccccc3)C=C[C@@H]2Oc2ccc(C)cc2)C=C[C@@H]1OC(C)=O`, for which the z-score in assay [1] is -0.572; in [2] it was 0.442; in assay [3], 0.229; in assay [4], -2.77; in [5] it was -2.73; in assay [6], -0.797. For the same compound, the z-score was -0.942 (inactive) in assay [7], -0.199 in assay [8], -0.738 in [9] and 0.016 (inactive) in [10].
For `C#CCCCON=C1C[C@@H](O)[C@@H](O)[C@@H]2[C@@H]3C(=O)N([C@@H](C)c4ccccc4)C(=O)[C@@H]3CC[C@H]12`, the z-score in assay [1] was -0.858; in assay [2] it was -0.0991; in assay [3], -0.106; in assay [4], 0.348; in assay [5] it was -1.39; in [6] it was 0.359. Moreover, the z-score in assay [7] is 0.114 (inactive); in assay [8], 0.234; in assay [9], -0.53; in assay [10], -0.0314 (inactive).
Regarding `CCOC(=O)CCN1C(=O)[C@H]2[C@H]3[C@H](O)[C@H](O)CC(=NNC(=O)OCc4ccc(OC)cc4)[C@@H]3CC[C@H]2C1=O`, the z-score in assay [1] is -0.212; in assay [2], -0.426; in assay [3], -0.367; in [4] it was 0.717; in [5] it was 0.0819; in assay [6], -0.547. Also, the z-score is -0.0296 (inactive) in [7], -0.91 in assay [8], -1.1 in [9] and -0.807 (inactive) in assay [10].
As for `CO[C@@H]1COC(=O)CC=C[C@@H](C)[C@@H]2C=C[C@@H](O)[C@@H](COC(=O)CC=C[C@H]1C)O2`, the z-score is 0.852 in assay [1]; 0.572 in assay [2]; 1.4 in assay [3]; 0.349 in [4]; 1.01 in assay [5]; 1.33 in [6]. Moreover, the z-score in assay [7] is 0.95 (inactive); in assay [8] it was -1.01; in [9], 1.48; in [10] it was -0.299 (inactive).
Consider `COCCCNC(=O)[C@@]1(Sc2ccc(C)cc2)CC(=O)N(Cc2ccccc2)[C@@H]1c1ccc(CO)cc1I`, for which the z-score was 1.17 in assay [1]; 0.422 in assay [2]; 0.264 in assay [3]; -2.37 in assay [4]; -1.94 in [5]; 0.735 in assay [6]. Also, the z-score is -0.253 (inactive) in assay [7], -0.617 in assay [8], -1.47 in [9] and 0.491 (inactive) in assay [10].
Consider `CCOC(=O)[C@H](Cc1ccccc1)NC(=O)CCC1CC(OC(=O)NCc2ccc3c(c2)OCO3)CC2(CCCC(COC(=O)NCc3ccccc3)O2)O1` (stereo not given in full), for which the z-score in [1] is -0.195; in assay [2] it was -0.64; in assay [3], 0.607; in assay [4] it was 0.84; in [5] it was 0.709; in [6] it was 2.27. Besides, the z-score in assay [7] was 0.392 (inactive); in [8], 0.0886; in assay [9], -0.997; in assay [10], 0.98 (inactive).
For the compound `O=C(CS)NCCCCCNC(=O)[C@H]1C[C@H]2C(=O)N3CCC[C@H]3C(=O)N2[C@H]1c1cccc(OCCO)c1`, the z-score in assay [1] was 0.631; in assay [2] it was -0.367; in assay [3], 0.432; in assay [4], -0.0388; in [5] it was -0.198; in assay [6] it was 2.21. Moreover, the z-score in [7] was 0.0249 (inactive); in assay [8], -0.736; in assay [9] it was -0.419; in assay [10], 0.477 (inactive).
`CC(C)(C)OC(=O)CC[C@]1(C(N)=O)COC(c2ccc(OCCCO)cc2)=N1`: the z-score in [1] is 0.371; in [2], 0.0132; in [3] it was 0.0668; in [4] it was 0.909; in assay [5] it was -0.881; in assay [6] it was -0.143. Moreover, the z-score in assay [7] is -0.0265 (inactive); in [8] it was 0.484; in assay [9], -0.284; in assay [10], -1.05 (inactive).
Consider `C[C@@H]1C=CCC(=O)OC[C@H](C)C(=O)N[C@@H](C)C(=O)OC1`, for which the z-score was 0.195 in [1]; -0.112 in assay [2]; -0.532 in assay [3]; -0.131 in assay [4]; -0.275 in [5]; 0.391 in assay [6]. Moreover, the z-score is -0.871 (inactive) in [7], -0.0436 in assay [8], -1.26 in assay [9] and 0.156 (inactive) in assay [10].
Turning to `CCCNC(=O)OC[C@H]1O[C@H](CCON=C2[C@H]3CCn4c(=O)n(-c5ccccc5)c(=O)n4[C@H]3[C@H](O)[C@@H]3O[C@H]23)C=C[C@@H]1Oc1ccc(OC)cc1`, the z-score is -0.343 in [1]; -0.414 in assay [2]; -0.555 in assay [3]; -1.83 in assay [4]; -1.44 in assay [5]; -0.25 in assay [6]. Moreover, the z-score in assay [7] is -0.567 (inactive); in [8] it was -0.7; in assay [9], -0.75; in assay [10], -1.2 (inactive).
Take `COC(=O)[C@@H]1CCCN1C(=O)[C@@H](C)CO`: the z-score in assay [1] is 0.0364; in [2] it was 0.512; in assay [3], -0.52; in [4], -2.77; in [5], -0.57; in [6], -0.952. Besides, the z-score in assay [7] was 0.514 (inactive); in [8], -0.157; in [9] it was -1.32; in assay [10], -1.14 (inactive).
For the compound `CC(CCC(=O)OC[C@H]1O[C@H](C#Cc2ccccc2)C=C[C@@H]1Oc1ccc(C)cc1)=NOC[C@@H](O)COCc1ccco1`, the z-score in [1] is 0.303; in [2], -0.135; in [3] it was -0.45; in [4], -2.4; in assay [5], -2.27; in assay [6], -1.54. The z-score in assay [7] is 0.324 (inactive); in [8] it was -0.31; in assay [9], -1.31; in assay [10], -0.0838 (inactive).
Take `[N-]=[N+]=NCc1ccccc1C[C@]1(C(=O)NCc2ccccc2)N=C(c2ccc(OCCCO)cc2)O[C@H]1c1ccccc1N=[N+]=[N-]`: the z-score is -0.71 in assay [1]; 0.0331 in [2]; -1.03 in assay [3]; -2.98 in assay [4]; -4.24 in assay [5]; 0.504 in [6]. Further, the z-score was -0.249 (inactive) in assay [7], -1.17 in [8], -1.5 in assay [9] and -0.883 (inactive) in [10].
As for `CC(C)=CCCC(C)=CCON=C1[C@H]2CCn3c(=O)n(C)c(=O)n3[C@H]2[C@H](O)[C@@H]2O[C@H]12`, the z-score in assay [1] was 0.717; in assay [2], -0.326; in assay [3], 1.11; in assay [4] it was 0.114; in assay [5], -0.183; in [6] it was 0.46. The z-score in [7] was -0.14 (inactive); in assay [8] it was -0.2; in [9] it was -0.731; in [10], -0.83 (inactive).
